# This is a sample that favours compounds with a hit; in the whole collection about 6.2% have one here.
# HCMV inh: human cytomegalovirus inhibition | HFF cells, HCMV-luciferase reporter, 72 h; stronger effect = lower value | activity change, negative = inhibition, % at 57.5 µM | hit rate 4.5% among 410,000; in the data active means activity change below about -60%; inconclusive means no clear call, values can overlap the other calls; inactive means above about -39%
#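 Luciferase read-out from HCMV-luciferase-infected HFFs (MOI 1 PFU/cell) 72 h post infection at 37C; compounds added after 16 h cell attachment; activity normalized between buffer-only basal and Salinomycin (10uM) inhibitor controls.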
# FMDV antiviral: foot and mouth disease virus antiviral activity; FMDV antiviral cell-based qHTS; Potency, µM (titrated, usually from 57.9 µM), for the others: at the top dose activity change, negative = inhibition, hits mostly inhibitors; hit rate 1.2% among 410,000; AID 1159524; calls by dose curve; tested in HEK293T cells; further: read-out not given here; potency means the concentration at half of the fitted maximal effect; nearly all actives have a fitted effect of over 45% in size
# MARV entry inh: inhibitors of Marburg virus binding or cell entry. Potency, µM (titrated, usually from 37.8 µM), inactives show top-dose activity change, negative = inhibition, most hits filed as inhibitors. Marburg virus pseudotyped entry inhibition, cell reporter. AID 540276. hit rate 1.8% among 300,000; calls by dose curve; tested in HEK293 cells; further: potency means the concentration at half of the fitted maximal effect
# Lassa entry inh: Lassa virus entry inhibition; Lassa virus pseudotype entry inhibition, cell reporter; Potency, µM (highest dose often 37.9 µM), without a hit: at the highest dose activity change, negative = inhibition, hits mostly inhibitors; hit rate 1.2% among 300,000; AID 540256; calls by dose curve; tested in HEK293 cells; further: potency means the concentration at half of the fitted maximal effect; nearly all actives have a fitted effect of over 50% in size
# Starred values were filed as active, the others as inactive; ? = inconclusive; / = not tested or not shown; ! = not confirmed by another sample; [ ] = another dose, or the depositor's remark. On the % scale 0 is the no-effect control and ±100 the full control effect.
SMILES,HCMV inh,FMDV antiviral,MARV entry inh,Lassa entry inh
Cc1nnc(SCC(=O)Nc2nccs2)o1,-61*,19%,31%[46.1 µM],2%[46.1 µM]
Cc1ccc(NC(=O)CSc2nc3ccccc3c3nc4ccccc4n23)cc1,-87*,-7%,6.5µM*,?
Cn1ncc2c(=S)[nH]c(=S)[nH]c21,-18,-17%,/,/
Cc1cc(C)c2c(CC(=O)NC(C)C)coc2c1,-61*,4%,-18%[46.1 µM],-1%
Cc1cc(SCC#N)n2nc(C)c(-c3ccccc3)c2n1,-73*,-10%,-15%,-18%
CC1CCN(CCCNC(=O)c2cc3c(s2)-c2ccccc2OC3)CC1,-18,-9%,/,/
CC(Oc1ccc(C(=O)c2ccccc2)cc1)C(=O)Nc1ccc(S(N)(=O)=O)cc1 (stereo unspecified),-68*,0%,?,-5%
CCCCOc1cccc(-c2cc(C(=O)NNC(=S)NCC)c3ccccc3n2)c1,-7,76%,-9%,30%[14.3 µM]
N=c1c(C(=O)NCCc2ccccc2)cc2c(=O)n3ccccc3nc2n1CCCN1CCOCC1,-17,-4%,7.1µM*,?
COc1cc(NC(=O)COc2cc(O)c3c(c2)OC(C)(C)CC3=O)cc(OC)c1OC,0,4µM*,/,/
N#Cc1nc(Cc2ccccc2)oc1NCCCn1ccnc1,15,/,-2%,7%
CC(C)(C)OC(=O)CNC(=O)c1[nH]cnc1C(=O)NCCCCCNC(=O)OC(C)(C)C,-5,16µM*,/,/
CC(=O)Nc1cc(-c2ccc(C(=O)NC3CC3)cc2)cn2c(-c3cccc(C(C)=O)c3)cnc12,-19,?,/,/
O=C(NCc1ccccn1)c1ccccc1OCc1ccccc1Cl,-66*,-4%,/,/
CCCNC(=O)COC(=O)c1n[nH]c2ccccc12,-15,7%,17%[46.1 µM],-8%
Cc1ccc(-c2nn(-c3cc(N4CCNCC4)ccc3[N+](=O)[O-])c(=O)c3ccccc23)cc1,-68*,-28%,?,?
O=C(Cc1ccccc1)Nc1c(C(=O)N2CCN(c3ccc(F)cc3)CC2)oc2ccccc12,-21,60%,/,-24%[46.1 µM]
CCO[C@@H]1OC(C(N)=O)=C[C@H](c2ccc3c(c2)OCO3)[C@H]1CCCO,-95*,-1%,/,/
O=c1c2c3nc4ccccc4nc3n(-c3ccc4c(c3)OCCO4)c2ncn1C1CCCC1,-77*,?,?,?
O=C1CN(C(=O)CSc2nc3ccccc3c(=O)n2Cc2ccc(F)cc2)c2ccccc2N1,-64*,-11%,?,?
N#Cc1nc(-c2ccc(OCc3ccccc3)cc2)oc1N1CCC(C(N)=O)CC1,-37,-23%,-4%,0%
Cc1ccc([N+](=O)[O-])cc1N/C=C/C(=O)c1ccco1,-11,/,?,12µM*
COc1cc(CNCc2cc(OC)ccc2OC)cc(OC)c1,-33,-18%,/,/
COc1ccccc1N1C(=O)c2cccnc2C1=O,17,-1%,/,/
Cc1ccc(N2CC(C(=O)N3CCCCC3)CC2=O)cc1C (stereo unspecified),-61*,5%,/,/
SMILES,HCMV inh,FMDV antiviral,MARV entry inh,Lassa entry inh
Cc1ccc(OCCCn2c(CO)nc3ccccc32)cc1,-13,-19%,-33%,-27%
Cc1ccc(C)c(N(C)S(=O)(=O)c2ccc3[nH]cc(C(=O)NC4CCCC4)c(=O)c3c2)c1,-75*,-13%,/,-6%[46.1 µM]
Cc1ccc(CNC(=O)CSc2c3c(nc4ccc(Cl)cc24)CCCC3)o1,26,?,?,7.3µM*
CCc1nnc(NC(=O)c2nc(S(=O)(=O)Cc3ccc(C)cc3)ncc2Cl)s1,-101*,28µM*,?,?
CCN1CCN(c2sc(S(C)(=O)=O)nc2S(=O)(=O)c2ccc(C)cc2)CC1,-91*,8%,/,/
Cn1cc(CCC(=O)N2CCCC(CCC(=O)NCc3ccc(F)c(F)c3)C2)cn1 (stereo unspecified),9,55%,/,/
COC(=O)c1ccc(C(=O)OCCCc2nc3ccc(N)cc3[nH]2)cc1,22,-10%,8%,7%
CC1CCN(C(=O)c2ccc(S(=O)(=O)Cc3ccccc3F)c([N+](=O)[O-])c2)CC1,-76*,20µM*,?,?
Cc1ccc(N2CC(C(=O)N3CCOCC3)CC2=O)cc1C (stereo unspecified),-6,1%,-1%[46.1 µM],-7%
COC(=O)c1ccccc1NC(=O)CSc1nc(N)cc(N)n1,54,-3%,-2%,/
Fc1ccc(-[n+]2nc(Nc3ccccc3)sc2-c2c3ccccc3cc3ccccc23)cc1,-98*,40µM*,/,/
COc1ccc(CN(C)C(C)C(=O)Nc2ccc([N+](=O)[O-])cc2Cl)cc1OC (stereo unspecified),80,?,?,?
COc1cc(OC)c(C(=O)/C=C/c2ccccc2)c(O)c1O,7,25µM*,/,/
COc1ccc(-c2cc(=O)oc3cc(OC(C)C(=O)NC4CC4)ccc23)cc1 (stereo unspecified),14,-11%,/,/
CC(=O)N1CCc2ccc(S(=O)(=O)N3CC(C)OC(C)C3)cc21 (stereo unspecified),-32,0%,-6%,14%
CCOC(=O)/C(=C\Nc1cccc(OCc2ccccc2)c1)NC(=O)c1ccccc1,-60*,/,/,/
Cn1cccc1CNC1CCCCC1,-1,/,17%,-3%
O=C(Nc1ccc(N2CCCCC2)cc1)c1ccccn1,/,2.8µM*,0.46µM*,0.52µM*
COc1ccc2cc(/C=N/O)c(Cl)nc2c1,52,24%,17%,?
O=C(NNC(=O)c1cc(C(F)(F)F)cc(C(F)(F)F)c1)c1ccc(Cl)cc1,-5,-25%,-19%[46.1 µM],-27%
CCc1cc(=O)oc2c(C)c(OC(C)C(=O)NCCCn3ccnc3)ccc12 (stereo unspecified),?,-2%,/,/
CCC(=O)Nc1ccc(NC(=O)c2cccc3ccccc23)cc1,-20,13%,-9%,19%
O=C(Nc1ccc(N2CCCC2)c(S(=O)(=O)Nc2cccc(C(F)(F)F)c2)c1)c1cccs1,?,35%,1.4µM*,?
Cc1nc(C)n(CC(=O)N2CCCC(C(=O)c3ccc(C(F)(F)F)cc3)C2)n1 (stereo unspecified),-26,-18%,0%[46.1 µM],10%
Clc1ccc(C2=NNC(=NCc3ccccc3)SC2)cc1,-79*,33%,?,20%
SMILES,HCMV inh,FMDV antiviral,MARV entry inh,Lassa entry inh
CCCCCCN(C(=O)CCCCCN1C(=O)NC(c2ccc(-c3ccccc3)cc2)C(C(=O)OCc2ccccc2)=C1C)C(C(=O)NCCCC)c1ccc(OCC(=O)OC)c(C(=O)OC)c1 (stereo unspecified),-3,/,/,/
CCn1c(SCC(=O)Nc2nccs2)nnc1-c1ccc(S(=O)(=O)N2CCCCC2)cc1,-38,25µM*,-24%,-2%
Nc1cc2c(cc1Cl)-c1ccc([N+](=O)[O-])cc1C2=NO,?,-6%,?,1%
Cc1cc(Br)ccc1OCCCCN1CCC(C)CC1,-60*,-15%,?,?
O=C(Nc1cccc(Cl)c1)Nc1csc([N+](=O)[O-])c1,-97*,?,?,?
Cc1ccnc(NS(=O)(=O)c2ccc(NC(=O)c3ccc(Cl)cc3[N+](=O)[O-])cc2)n1,9,-8%,/,/
Cc1ccc(S(=O)(=O)N(Cc2cc3ccc(C)cc3[nH]c2=O)c2ccccc2)cc1,-24,10%,/,/
Cc1ccc(C(=O)Nc2cccc(C(=O)OCc3cc(=O)n4c5c(sc4n3)CCCC5)c2)cc1,-88*,-19%,/,26%[46.1 µM]

# Assay outcomes as filed in PubChem BioAssay.
